HUVEC tox IL1B = cytotoxicity in IL-1B stimulated HUVEC, primary screen, cytotoxicity control for IL-1B NFkB translocation project, imaging, Hoechst nuclear count, IL-1B stimulus; HUVEC cell count loss; cell count reduction, % at 2 µM; 0.41% of 94,000 active;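 active = cell count reduction more than 3 SD above the screen-wide mean, cut at about 70% in these data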;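 also: normalized per plate to untreated control cells as the no-loss baseline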
MRP resist rev = reversal of MRP1-mediated doxorubicin resistance, primary screen, H69AR cells, doxorubicin co-treatment; H69AR cells + 2 uM doxorubicin, CellTiter-Glo, 72 h; differential viability (reversal), % at 10 µM; 0.04% of 85,000 active;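 active = viability drop by adding the cancer drug above about 55%, with treated viability meeting a 40% cutoff, limit read from the data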;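 also: viability without doxorubicin minus viability with 2 µM doxorubicin for each compound; larger differential means the compound sensitizes cells more to doxorubicin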
MRP1 act = H69AR viability gain despite doxorubicin, primary screen, MRP-1 activator project, H69AR cells, CellTiter-Glo. viability increase, % at 10 µM. viability rescue. 0.61% of 140,000 active;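 active = viability gain under doxorubicin at or above a set limit, the compound median plus 3 SD, cut at about 4.7% in these data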;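 also: MRP-1 overexpressing cells given doxorubicin 25 µM after compound pretreatment; 18-22 h compound pretreatment then 72 h with doxorubicin before readout; 0% = doxorubicin-only wells and 100% = vehicle-treated cells without doxorubicin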
NFkB transloc inh = inhibitors of IL-1B driven NFkB p65 nuclear import, primary screen, imaging, HUVEC, IL-1B stimulus, high-content imaging; 0.43% of 94,000 active; HUVEC IL-1B NFkB p65 nuclear translocation imaging; inhibition, % at 2 µM;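 active = inhibition above about 30% together with a positive call from visual inspection of the well image, limit read from the data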;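 also: nuclear over cytoplasmic p65 intensity ratio measured by imaging; 0% = IL-1B stimulated DMSO wells and 100% = unstimulated DMSO wells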
sdo1 growth = growth rescue of sdo1-depleted yeast, primary screen, S. cerevisiae, bone marrow failure model; 0.21% of 140,000 active; AID 817, 2007; S. cerevisiae sdo1-depleted JHY4D growth rescue, OD600 30 h; stronger effect = higher value; pdr5 snq2 efflux-pump mutant strain; z-score at 10 µM;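 active = z-score above 3 at both the 24 hr and the 30 hr optical density reads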;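 also: z-score against mean and SD of all compound wells on the same plate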
IL1B NFkB pot = enhancers of NFkB p65 translocation in HUVEC – imaging, IL-1B stimulus, high-content imaging, primary screen | activation, % at 2 µM | 0.3% of 94,000 active | HUVEC IL-1B NFkB p65 nuclear translocation imaging | AID 819, 2007;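 active = activation above 40%, about the mean plus 3 SD, also judged a hit on visual image review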;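 also: percent activation is computed from the nuclear over cytoplasmic p65 intensity ratio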
* = called active by the depositor; nt = no result given. Only some compounds are listed: those with a hit (about 1.4% of all), similar ones and a draw of the others.

SMILES	HUVEC tox IL1B	MRP resist rev	MRP1 act	NFkB transloc inh	sdo1 growth	IL1B NFkB pot
Cc1ccc(S(=O)(=O)N[C@H](C(=O)OCC(=O)N2N=C(c3ccc(Cl)cc3)CC2c2ccco2)C(C)C)cc1 (stereo not given in full)	nt	nt	-3	nt	-0.19	nt
O=C(CN1C(=O)S/C(=C/c2cc(Br)cs2)C1=O)N1CCOCC1	nt	nt	1	nt	1.6	nt
COc1ccc(N=C2S/C(=C\c3ccc(N4CCOCC4)o3)C(=O)N2CCc2c[nH]c3ccccc23)cc1	8	nt	-8	48*	1.3	-48
CC1CC(C)CN(C(=O)C(NS(=O)(=O)c2ccc(Br)s2)c2ccccc2)C1 (stereo not given)	nt	nt	-3	nt	-0.84	nt
O=C([C@H](Cc1ccccc1)NS(=O)(=O)c1ccc(Cl)cc1)N1CC[C@@]2(O)CCCC[C@H]2C1	-13	-18	-2	13	-0.15	-13
CC1CCN(Cc2c(C#N)c3ccccc3n2C)CC1	nt	-10	0	nt	0.47	nt
CCCCCOC(=O)Nc1nnc(CCCCC)s1	90*	11	0	23	-0.6	-23
Cc1csc(NC(=O)c2nc3nc(C)cc(C)n3n2)n1	16	-3	-2	-5	0.05	5
Cc1ccsc1CNn1cnnc1SCc1ccc(Cl)cc1	-6	19	6.3*	-10	-1.1	10
COc1cc(NC(=O)c2cc3ccccc3o2)c(OC)cc1Cl	78*	-15	-4	100*	-0.87	-100
N=C(N)SCc1ccc(Cl)cc1Cl	nt	nt	5.2*	nt	-0.48	nt
COc1ccc(-n2sc3c(c2=S)-c2cc(OC)ccc2NC3(C)C)cc1	-9	nt	-2	2	-1.6	-2
O=[N+]([O-])c1ccc(/C=C2\CCC(C3=CCCC3)=C2N2CCOCC2)cc1	nt	nt	-4	nt	-1.2	nt
CCCCn1c(=O)c(CCC(=O)OCC(=O)Nc2ccc(F)c(Cl)c2)nc2ccccc21	nt	nt	-2	nt	-0.23	nt
Cc1ccc(/C(O)=C2/C(=O)C(=O)N(CCCn3ccnc3)C2c2ccccn2)cc1 (stereo not given)	-46	-7	-1	-9	0.64	9
O=C(Cn1c(-c2cncs2)nc2ccccc21)NCc1ccccc1	90*	18	-3	2	0.88	-2
N#CC1=C(N)N(c2ccc(Br)cc2)C2=C(C(=O)CCC2)C1c1cccnc1 (stereo not given)	nt	59*	-5	nt	1.2	nt
Cc1ccc(-n2nc3c(c2NC(=O)c2ccc4c(c2)OCO4)CSC3)cc1	93*	-4	-3	98*	-1.5	-97
CCOC(=O)c1c(C)[nH]c(C(=O)N/N=C\c2ccccc2Cl)c1C	nt	nt	-5	nt	-0.12	nt
Cc1noc(/C=C/N(C)C)c1S(=O)(=O)N1CCCC(C(=O)NC2CCCCC2)C1 (stereo not given)	-36	-14	9.3*	11	1.2	-11
CCc1nnc(-n2nc(C)cc2-c2ccccc2)n1N	95*	-3	-1	98*	0.44	-97
Cc1c(OCC(=O)OC(C)(C)C)ccc2c3c(c(=O)oc12)CCC3	-32	-10	5.1*	-16	-0.19	16
O=C(Nc1ccc2snnc2c1)Nc1cccc2ccccc12	87*	0	-4	28	-1.2	-28
CCCCNC(=O)COc1ccccc1[N+](=O)[O-]	nt	nt	0	nt	0.23	nt
O=S(=O)(NCCSc1nnc(-c2ccco2)n1-c1ccccc1)c1ccccc1	5	12	-2	-86	-0.02	86*
SMILES	HUVEC tox IL1B	MRP resist rev	MRP1 act	NFkB transloc inh	sdo1 growth	IL1B NFkB pot
CC(C)(C)c1ccc(OCC(O)CSc2ncn[nH]2)cc1 (stereo not given)	-12	4	6.8*	-11	-0.19	11
O=C(CSc1nnc(Cn2nnc(-c3ccccc3)n2)n1-c1ccccc1)Nc1ccc(F)cc1	90*	-3	-1	99*	-1.6	-99
O=C(Nc1nnc(C2CCCC2)s1)C1CCC1	9	-1	-1	-40	-0.76	40*
CCOC(=O)CSC1=NC(=O)/C(=C/c2ccc(OC)cc2)S1	nt	nt	-3	nt	-1.7	nt
CCc1cccc(CC)c1NC(=O)COn1nnc2ccc(C(F)(F)F)cc21	nt	nt	0	nt	0.37	nt
CCOC(=O)c1cc(-c2ccccc2)sc1NC(=O)C(C)Sc1nnc(N)s1 (stereo not given)	nt	nt	11*	nt	-1.4	nt
O=C(Nc1nc(-c2ccccc2)cs1)c1ccc(Br)o1	-26	nt	6.9*	-33	-1.2	33
CN(c1ccccc1)S(=O)(=O)c1ccc(NC(=S)NC(=O)c2ccccc2)cc1	-4	nt	0	-18	-1.4	17
Nc1ncnc2nc(SCc3ccc(Cl)cc3Cl)[nH]c12	3	nt	-4	3	0.21	-3
CCOC(=O)C(Oc1ccc2c(-c3ccccc3)cc(=O)oc2c1C)c1ccccc1 (stereo not given)	nt	nt	4.7*	nt	1.3	nt
O=C(c1nc2nc(-c3ccccc3)cc(C(F)(F)F)n2n1)N1CCOCC1	28	6	-2	4	1.2	-4
Cc1cccc(NC(=O)CCC(=O)N/N=C/c2ccncc2)c1	nt	nt	0	nt	1.7	nt
Cc1c(Cc2ccccc2)sc(N)c1C(N)=O	87*	28	-4	98*	-0.21	-98
CC(C)c1ccc(OCC(=O)N(Cc2ccccc2)c2ccccn2)cc1	nt	nt	-1	nt	-0.67	nt
CC1=NN(C(=O)c2ccc(Cn3nc(C)c([N+](=O)[O-])c3C)cc2)C(O)(C(F)(F)F)C1 (stereo not given)	4	nt	2	-22	1.2	22
CCOC(=O)C1=C(C)Nc2sc(C(=O)c3ccc(C)cc3)c(N)c2C1c1ccc(C(=O)OC)cc1 (stereo not given)	nt	nt	6.5*	nt	0.94	nt
COc1ccccc1CC(=O)Nc1ccc(-c2noc(COc3cccc(C)c3C)n2)cc1	-21	-1	-1	8	-0.81	-9
Cc1cc(NCc2ccco2)n2ncnc2n1	nt	nt	-1	nt	-0.02	nt
CCOC(=O)c1ccc(/C=C2/C=C(c3ccccc3)N(c3ccc(Cl)c(C(=O)O)c3)C2=O)cc1	nt	nt	-5	nt	0.88	nt
Cc1c(C(=O)C(=O)N2CCCc3ccccc32)c2ccccc2n1C	nt	nt	-4	nt	-0.57	nt
CCCC(=O)CN1C(=O)C2(OCCO2)c2ccccc21	nt	1	-1	nt	0.83	nt
S=C1NC2=C(CCC/C2=C\c2ccccc2)C(c2ccccc2)N1 (stereo not given)	nt	nt	-1	nt	-1.2	nt
COc1ccc(C2C(C(=O)OCC(=O)NC(C)(C)C)CCC(=O)N2c2ccc(C)cc2)cc1OC (stereo not given)	0	nt	5.7*	24	-0.69	-24
CC(Nc1ccccc1)c1cc(Cl)ccc1O (stereo not given)	89*	-3	-4	91*	0.19	-91
O=C(CSc1nnc(-c2ccccc2)n1Cc1ccco1)NCc1ccc2c(c1)OCO2	8	-5	-1	-59	-0.97	59*
COc1ccc(-n2c(C)cc(SC)c(C(C)=O)c2=S)cc1	-12	nt	-1	-5	0.38	5

Screening results from PubChem BioAssay.
